Experimental data from PubChem BioAssay (NCI).
This is part of a sample that, as a whole, favours compounds with a hit. Of some 83,000 tested, about 20% had one in any assay.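 Interpretation: 100, growth as untreated; towards 0, rising growth inhibition; 0, no net growth; 0 to -100, cell death. Compounds scoring below 10 were considered active.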 A number with no mark means an inactive call. Activity calls are given as the source filed them.

Columns and labels:
Assay in all cases: NCI-60 one-dose screen, 48 h (100 = growth as untreated, 0 = no growth, -100 = all killed)
Conditions in all cases: 10 µM unless noted
DU-145 prostate = tested on: DU-145 prostate
K-562 leukemia = tested on: K-562 leukemia
MALME-3M melanoma = tested on: MALME-3M melanoma
MDA-MB-231 breast = tested on: MDA-MB-231 breast
RXF 393 renal = tested on: RXF 393 renal
SF-268 CNS = tested on: SF-268 CNS
SF-295 CNS = tested on: SF-295 CNS
SF-539 CNS = tested on: SF-539 CNS
UACC-257 melanoma = tested on: UACC-257 melanoma
M14 melanoma = tested on: M14 melanoma
HCT-15 colon = tested on: HCT-15 colon
HT29 colon = tested on: HT29 colon
SNB-19 CNS = tested on: SNB-19 CNS
U251 CNS = tested on: U251 CNS
SK-MEL-5 melanoma = tested on: SK-MEL-5 melanoma
UACC-62 melanoma = tested on: UACC-62 melanoma
LOX IMVI melanoma = tested on: LOX IMVI melanoma
SK-MEL-28 melanoma = tested on: SK-MEL-28 melanoma
PC-3 prostate = tested on: PC-3 prostate
SNB-75 CNS = tested on: SNB-75 CNS

| Structure (SMILES) | growth (DU-145 prostate) | growth (K-562 leukemia) | growth (MALME-3M melanoma) | growth (MDA-MB-231 breast) | growth (RXF 393 renal) | growth (SF-268 CNS) | growth (SF-295 CNS) | growth (SF-539 CNS) | growth (UACC-257 melanoma) | growth (M14 melanoma) | growth (HCT-15 colon) | growth (HT29 colon) | growth (SNB-19 CNS) | growth (U251 CNS) | growth (SK-MEL-5 melanoma) | growth (UACC-62 melanoma) | growth (LOX IMVI melanoma) | growth (SK-MEL-28 melanoma) | growth (PC-3 prostate) | growth (SNB-75 CNS) |
| --- | --- | --- | --- | --- | --- | --- | --- | --- | --- | --- | --- | --- | --- | --- | --- | --- | --- | --- | --- | --- |
| CC(C)(C)n1cc(-c2ccnc(NCCNS(=O)(=O)c3ccccc3)c2)c(-c2cccc(O)c2)n1 | 68.9% | 7.69% (active) | 59.4% | 42.7% | 61.6% | 63.3% | 48.3% | 52.2% | 65.8% | 53.9% | 9.17% (active) | 15.6% | 80.8% | 52% | 23.2% | 70.1% | 20.4% | 60.4% | – | – |
| O=C1/C(=C/c2ccc(F)cc2)CN(C(=O)CCN2CCC(=NO)CC2)C/C1=C\c1ccc(F)cc1 | -28% (active) | 5.22% (active) | -22.4% (active) | -55.6% (active) | -81% (active) | -23% (active) | -28.9% (active) | -63% (active) | -19.1% (active) | -10.6% (active) | -58% (active) | -76.2% (active) | -37.9% (active) | – | -89.6% (active) | – | -89.6% (active) | -59.1% (active) | -23.9% (active) | – |
| Nc1c(C(=O)Nc2cccc3c2OCCO3)sc2nc3c(cc12)C(=O)CCC3 | 22.2% | 13.7% | 56.8% | 14.7% | -18.5% (active) | 60.7% | 21.9% | -26.3% (active) | 90.6% | 33.6% | 30.1% | 13.5% | 33.3% | – | 24% | 23.5% | 41.8% | 60% | 33.9% | – |
| CCCCOc1ccc(NC(=O)n2nc(NC(C)=O)c3cc(NC(C)=O)ccc32)cc1 | 94.6% | 33.7% | 93.3% | 105% | 95.6% | 127% | 84% | 95% | 112% | 95.2% | 88.9% | – | – | 96.2% | 101% | 91.8% | 98.5% | 126% | 76.6% | 114% |
| CC(C)[C@@H]1CC[C@]2(C(=O)NCCCCN=C(N)N)CC[C@]3(C)[C@H](CC[C@@H]4[C@@]5(C)CCC(=O)C(C)(C)[C@@H]5CC[C@]43C)[C@@H]12 | 81.3% | 24.6% | 19% | 74.3% | 93.8% | 54.8% | 102% | 69.5% | 71.1% | 71.2% | 96.4% | 40.2% | 41.9% | 30.8% | 20.4% | 48.2% | 69.9% | 15.6% | 46.6% | – |
| CCCCCC(=O)Oc1ccc(/C(=C(\C)c2ccccc2)c2ccc(OCCN(CC)CC)cc2)cc1 | 103% | 12.2% | 65.3% | 84.8% | 66.9% | 71.5% | 79.5% | 46.8% | 7.01% (active) | 8.98% (active) | 38.6% | 4.26% (active) | 85.3% | 52.1% | 54.4% | 57.4% | 68.8% | 53% | 55.7% | – |
| COc1ccc(/C=C2\CN(C(=O)CCN3CCC(=NO)CC3)C/C(=C\c3ccc(OC)cc3)C2=O)cc1 | 22.6% | 4.21% (active) | -40.9% (active) | -57.9% (active) | -81.2% (active) | 13.3% | 8.38% (active) | -25.5% (active) | 22.9% | 7.58% (active) | -12.8% (active) | -48.2% (active) | 8.36% (active) | -46.2% (active) | -55.7% (active) | -70.2% (active) | -91.8% (active) | -30.5% (active) | 12.1% | – |
| C=C(C[n+]1ccccc1)[C@@H]1CC[C@]2(C(=O)OC)CC[C@]3(C)[C@H](CC[C@@H]4[C@@]5(C)CC[C@H](O)C(C)(C)[C@@H]5CC[C@]43C)[C@@H]12 | 114% | 95.7% | 103% | 114% | 106% | 97% | 103% | 91.2% | 100% | 102% | 106% | 94.5% | 106% | – | 96.5% | 91.5% | 92% | 108% | -77.4% (active) | – |
| C/C(=C(/c1ccc(O)cc1)c1ccc(Cl)cc1)c1ccccc1 | -75.2% (active) | -1.81% (active) | -94.6% (active) | -83.3% (active) | -79.3% (active) | -83.4% (active) | -95.1% (active) | -96% (active) | -74.6% (active) | -78.1% (active) | -81.9% (active) | -66.6% (active) | -86.2% (active) | -94.6% (active) | -98.9% (active) | -94.5% (active) | -95.7% (active) | -96.3% (active) | -74.6% (active) | – |
| CCCCN(CCCC)Cc1c(C)[nH]c2cc(OC)ccc2c1=O | 106% | 98% | 98% | 104% | 108% | 95.5% | 98.3% | 110% | 94.5% | 102% | 107% | – | – | 98.5% | 101% | 101% | 97.1% | 112% | 85.2% | 89.5% |
| C=C1C(=O)O[C@H]2[C@H]1CC/C(Cn1cc(Cn3ccc4cc(Cl)ccc43)nn1)=C\CC[C@@]1(C)O[C@@H]21 | 4.94% (active) | -29.2% (active) | -67.1% (active) | -51.8% (active) | -72.2% (active) | 18.4% | 73.5% | -88.6% (active) | 28.8% | -4.18% (active) | -47.1% (active) | -43.3% (active) | 53.5% | 28.9% | 46.9% | 5.99% (active) | -89.5% (active) | -13.3% (active) | 6.92% (active) | – |
| Nc1cc(O)cc2cccnc12 | 107% | 88% | 89.8% | 78.5% | 135% | 107% | 95.4% | 101% | 91.2% | 83.8% | 110% | 106% | 79.4% | – | 72.4% | 89.5% | 51.2% | 112% | 78.7% | – |
| O=C1/C(=C/c2ccc(Cl)c(Cl)c2)CN(C(=O)CCN2CCC(=NO)CC2)C/C1=C\c1ccc(Cl)c(Cl)c1 | -82.8% (active) | -27% (active) | -81.7% (active) | -90.5% (active) | -88.8% (active) | -82.6% (active) | -88.5% (active) | -93.7% (active) | -85.5% (active) | -49.7% (active) | -88.3% (active) | -85.9% (active) | -96% (active) | -93.4% (active) | -93.7% (active) | – | -90.6% (active) | -92% (active) | -71.2% (active) | – |
| COc1ccc(C/C(C)=C(\c2ccc(OCCN3CCCCCC3)cc2)c2ccc(OC(=O)C3CCCCC3)cc2)cc1 | 72.4% | 9.51% (active) | 66% | 67.6% | 60.4% | 64.2% | 86.1% | 74.7% | 77.5% | 73.1% | 38.7% | -31.8% (active) | 63.3% | 44.1% | 65.4% | 63.5% | 66.8% | 66.9% | 50.7% | – |
| C=C1C(=O)O[C@H]2[C@H]1CC/C(Cn1cc(Cc3c[nH]c4ccccc34)nn1)=C\CC[C@@]1(C)O[C@@H]21 | 20% | -12.9% (active) | -40.6% (active) | 1.06% (active) | -33.3% (active) | 35.1% | 79.3% | -55.4% (active) | 43.8% | 10.2% | -25.9% (active) | 3.04% (active) | 65.4% | – | 24.9% | 38% | -76.2% (active) | 20% | 38.7% | – |
